Source: PubChem BioAssay AID1822 (The Scripps Research Institute Molecular Screening Center, 2009)
The campaign covered roughly 290,000 compounds. About 3,500 (1.2%) were called active.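 The calls were made as follows: active = inhibition above the campaign mean inhibition over all tested compounds plus 3 SD (cut at about 28% in these data); inactive = the rest.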 The full list was thinned out, with actives kept by preference.

tested on: M18 aspartyl aminopeptidase (Plasmodium falciparum 3D7); test: inhibition of P. falciparum M18 aminopeptidase – biochemical, QFRET, recombinant enzyme, primary screen (AID 1822); conditions: recombinant PfM18AAP, H-Glu-NHMec fluorogenic cleavage; at 7.35 µM; active compounds read high;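 also: 0% = plate median of test compound wells and 100% = 2 mM ZnCl2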

Row | Compound | inhibition
1 | O=[N+]([O-])c1ccc(O)c(/C=N/Nc2ccccc2[N+](=O)[O-])c1 | -13% (inactive)
2 | COc1ccc(C2/C(=C(/O)c3ccc4c(c3)CC(C)O4)C(=O)C(=O)N2Cc2ccncc2)cc1 (stereo unspecified) | 16.6% (inactive)
3 | CN(c1ccc(O)cc1)c1nc(-c2cccnc2)cs1 | 7.5% (inactive)
4 | CCn1c(SCC(=O)NC2CC2)nnc1-c1ccncc1 | -8.99% (inactive)
5 | C=CCn1c(Cn2nnc3ccccc32)nnc1SCC(=O)N/N=C/c1cc(Br)cc(OC)c1O | 28.3% (active)
6 | O=C(c1ccncc1)c1ccc([N+](=O)[O-])cc1 | -0.4% (inactive)
7 | COc1cccc2sc(NNC(=O)c3nc4ccccc4s3)nc12 | 30.1% (active)
8 | CC(C)N1CCC(N2CCN(Cc3cccnc3)CC2CCO)CC1 (stereo unspecified) | 4.35% (inactive)
9 | O=C(CSc1nc2ccccc2[nH]1)Nc1nc(-c2ccccc2)c(-c2ccccc2)o1 | 1.21% (inactive)
10 | CCN(CC)c1ccc2oc(=O)c(C)nc2c1 | 55.5% (active)
11 | CC(C)CCNC(=O)c1ccc2c(Cl)c3c(nc2c1)CCC3 | -8.56% (inactive)
12 | O=c1[nH]n2c(=O)c3c([nH]c2c1N=Nc1ccccc1)CCC3 | 31.3% (active)
13 | Cc1nc2ccccc2n1CC(=O)N/N=C/c1cccnc1 | 0.09% (inactive)
14 | COc1ccc(NC(=O)C2CCN(S(=O)(=O)c3ccc4[nH]c(=O)oc4c3)CC2)c(OC)c1 | 2.9% (inactive)
15 | Cc1ccc(C)c(NC(=O)CCC(=O)NNC(=O)c2cccs2)c1 | -0.77% (inactive)
16 | S=c1[nH]c(-c2cccs2)cn1-c1ccccc1 | 38.5% (active)
17 | CNC(=S)NNC(=O)c1ccc(N(C)C)cc1 | 37.4% (active)
18 | Cc1nc(N2CCOCC2)c2c(C)c(C(=O)Nc3ccc(C(F)(F)F)cc3)sc2n1 | -14.6% (inactive)
19 | CC(=O)c1ccc(N2CCN(CC(O)c3ccccc3)CC2)cc1 (stereo unspecified) | -0.23% (inactive)
20 | Cc1ccccc1OCCOc1ccc([N+](=O)[O-])cc1/C=N/n1cnnc1 | 6.71% (inactive)
21 | O=C(CCCN1C(=O)/C(=C/c2cccs2)SC1=S)Nc1ccc(O)cc1 | 1.87% (inactive)
22 | O=C(NCCCn1ccnc1)c1cc(-c2ccccc2)on1 | -9.41% (inactive)
23 | CCOC(=O)c1cccc(NC(=O)CCc2nnc3ccc(N4CCOCC4)nn23)c1 | -1.08% (inactive)
24 | COc1cccc2sc(Nc3nc(C)c(C(C)=O)s3)nc12 | 7.92% (inactive)
25 | COc1ccccc1OCc1nc2ccccc2s1 | 2.93% (inactive)
26 | Cc1nc2nc(COc3ccccc3)[nH]n2c(=O)c1Cc1ccccc1 | 5.29% (inactive)
